Results published in PubChem BioAssay (NCATS).
Results filed as inconclusive are left out. A call without a number means that no potency is given here. Active and inactive are the calls of the source. The call rests on the fitted dose curve; in most records, active means well fitted inhibition curve with a large enough effect; inconclusive means small, poorly fitted or top-dose-only effect; inactive means flat fitted curve, though single readings scatter.

Biological target: Aldehyde dehydrogenase, mitochondrial (Homo sapiens) (UniProt P05091)
Assay: qHTS for Inhibitors of the Aldehyde Dehydrogenase Family (ALDH2) Primary screen (AID 2061308); further: nearly all actives have a fitted effect of over 55% in size
Settings: ALDH2 enzyme inhibition qHTS, 1536-well; series mostly up to 56 µM

SMILES | Potency
CC(C)CCNc1ncccc1C(=O)N1CCN(Cc2ccccc2)CC1 | inactive
COc1ccc2c(OCc3nnc4ccc(-c5ccccc5)nn34)ccnc2c1 | inactive
CC1(C)CC=C(C#Cc2ccccc2)c2cc(/C=C/c3ccc(C(=O)O)cc3)ccc21 | inactive
O=C(c1ccc(F)cc1)C1CCN(CCn2c(=O)nc3n(c2=O)CCCC3)CC1 | inactive
C=C1CCC2[C@](C)(CO)CCC[C@@]2(C)[C@@H]1CCC1=CCOC1=O (stereo not given in full) | inactive
CN1CCN(Cc2ccc(NC(=O)Cc3ccc(Oc4cc(NC(=O)C5CC5)ncn4)cc3)cc2C(F)(F)F)CC1 | inactive
O=C(O)Cc1ccc2oc(-c3ccc(NC(=O)/C=C/c4ccc(Br)cc4)c(F)c3)nc2c1 | inactive
Cc1oc2nc3c(c(NC(=O)CN4CCCC4=O)c2c1C)CCCC3 | inactive
On1ncc(C2CCNCC2)c1-c1cccc(-c2ccccc2)c1 | inactive
COCc1c(Cl)ccc2c1CC[C@H]2c1ncc[nH]1 | inactive
Cc1nc2ccccc2c(-c2ccc3c4c(ccnc24)CCO3)c1[C@H](OC(C)(C)C)C(=O)O | inactive
Cc1cc(N=Nc2ccc(S(=O)(=O)Nc3ccccn3)cc2)c(N)cc1O | inactive
CO[C@H]1C=CO[C@@]2(C)Oc3c(C)c(O)c4c(O)c(c5c(c4c3C2=O)NC2(CCN(CC(C)C)CC2)N=5)=NC(=O)C(C)=CC=C[C@H](C)[C@H](O)[C@@H](C)[C@@H](O)[C@@H](C)[C@H](OC(C)=O)[C@H]1C | inactive
CN(C)c1nc(NC2CCC(NCCc3ccc(Br)cc3OC(F)(F)F)CC2)nc2ccccc12 (stereo not given) | inactive
CCCCc1nc(Cl)c(CO)n1Cc1ccc(-c2ccccc2-c2nnn[nH]2)cc1 | inactive
O=C1NC(=O)C(c2cn3c4c(cccc24)CCC3)C1c1c[nH]c2ccccc12 (stereo not given) | inactive
NS(=O)(=O)c1ccc(N2N=C(c3ccccc3)CC2c2ccccc2)cc1 (stereo not given) | inactive
CC1(C)CCC(C)(C)c2cc([C@@H](O)C(=O)Nc3ccc(C(=O)O)cc3F)ccc21 | inactive
CC[C@H]1OC(=O)[C@H](C)[C@@H](O[C@H]2C[C@@](C)(OC)[C@@H](O)[C@H](C)O2)[C@H](C)[C@@H](O[C@@H]2O[C@H](C)C[C@H](N(C)C)[C@H]2O)[C@@](C)(O)C[C@@H](C)[C@@H]2N[C@@H](COCCOC)OC([C@H]2C)[C@]1(C)O | inactive
CC[C@H]1CN(c2nc(N)c(C(N)=O)nc2Cl)CCN1C1CCN(Cc2ccc(Cl)cc2)CC1 | inactive

SMILES | Potency
Cc1occc1C(=O)n1ccnc1 | inactive
COc1ccc(NC(=O)c2ccc(-c3ccc(-c4nnc(C)o4)cc3C)cc2)cc1N1CCN(C)CC1 | inactive
COc1ccc(N2CCN(C(=O)c3cc4c(s3)-c3ccccc3S(=O)(=O)C4)CC2)cc1 | inactive
COc1cc(N)c(Cl)cc1C(=O)NC[C@@H]1CCN2CCC[C@@H]12 | inactive
O=C(CC1NCCC[C@H]1O)Cn1cnc2cc(Br)c(Cl)cc2c1=O (stereo not given in full) | inactive
Cn1cc(S(=O)(=O)c2ccc(Cl)cc2)c2cccc(N3CCNCC3)c21 | inactive
COc1ccccc1N1CCN(c2ncnc3n[nH]c(Br)c23)CC1 | inactive
COc1ccc([C@H](Cc2ccncc2)c2ccccc2)cc1OC1CCCC1 | inactive
CC(F)(F)CN1CCOc2c(nn(-c3ccccc3Cl)c2-c2ccc(Cl)cc2)C1=O | inactive
COc1cc(C(=O)NCC2(N(C)C)CCCC2)cc(OC)c1OCc1ccccc1 | inactive
CS(=O)(=O)c1ccccc1N1CCN(c2nc3c(c(=O)[nH]2)CSCC3)CC1 | inactive
Nc1ncnc2c1c(-c1ccc(Oc3ccccc3)cc1)nn2[C@@H]1CCCNC1 | inactive
COc1cc2nc(N3CCN(C(=O)COc4c(OC)cccc4C(C)C)CC3)nc(N)c2cc1OC | inactive
Cc1onc(-c2c(Cl)cccc2Cl)c1CC(=O)NCc1ccc(OCC(F)(F)F)nc1 | inactive
CCCSc1nc(NC2CC2c2ccc(F)c(F)c2)c2nnn(C3CC(OCCO)C(O)C3O)c2n1 (stereo not given) | inactive
FC(F)(F)Oc1ccc(-c2ccc3nnc(C(F)(F)F)n3c2)cc1 | inactive
CC(C)Oc1ccc(-c2cnc3c(-c4ccnc5ccccc45)cnn3c2)cc1 | inactive
CC(NC(=O)CCc1nc2ccccc2c(=O)[nH]1)c1ccccc1 (stereo not given) | inactive
COc1cccc(-c2cc(F)ccc2C2Cc3nc(N)nc(C)c3C(=O)N2)n1 (stereo not given) | inactive
COc1ccc(C(=O)Nc2c(Cl)cncc2Cl)cc1OC1CCCC1 | inactive
